Measurements: PubChem BioAssay (Tox21)
Several values for one entry are separate records, joined by “and”; a condition that tells them apart may be missing. Equal entries are not always repeated. Records with an inconclusive call do not appear. Activity calls are given as the source filed them. Unless noted, calls come from the whole dose curve; as a rule, active = well fitted curve in the direction sought with a large enough effect in the repeat runs; inconclusive = weak or mixed curves; inactive = no such curve, though single readings can be large; an effect the other way counts as inactive or inconclusive.

Tests used:
[1] = qHTS assay for small molecule agonists of the p53 signaling pathway (AID 651631; calls by dose curve; note: nearly all actives have a fitted effect of over 15% in size; note: potency is the fitted concentration of half-maximal effect)
In short: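 Stably transfected HCT-116 cells (beta-lactamase behind p53 response elements) get compounds after a 5 h settling period; 16 h later at 37 °C, FRET substrate is loaded and fluorescence read after 2 h.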

[2] = qHTS assay for small molecules that induce genotoxicity in human embryonic kidney cells expressing luciferase-tagged ATAD5 (AID 651632); note: nearly all actives have a fitted effect of over 15% in size
In short: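 HEK293T cells carrying a luciferase reporter tagged to ATAD5 were exposed to compound or DMSO vehicle for 16 hr at 37C, 5% CO2. Amplite was added, and after 30 min at room temperature luciferase activity was read as a marker of ATAD5 induction.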

[3] = qHTS assay for small molecule agonists of the p53 signaling pathway - cell viability (AID 651633; calls by dose curve; note: nearly all actives have a fitted effect of over 30% in size; note: potency is the fitted concentration of half-maximal effect;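 for activity change, negative = cytotoxicity: p53RE-bla HCT reporter cells with a stable beta-lactamase p53 reporter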)
In short: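 p53RE-bla cells, seeded at 4,000 per well and rested 5 h at 37 C/5% CO2, received compounds in DMSO for 16 h at 37 C. CellTiter-Glo was then added, and luminescence was read after 30 min at room temperature to gauge cytotoxicity.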

[4] = qHTS assay for small molecules that induce genotoxicity in human embryonic kidney cells expressing luciferase-tagged ATAD5 - cell viability (AID 651634; calls by dose curve; note: nearly all actives have a fitted effect of over 25% in size)
In short: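 HEK293T cells expressing luciferase-tagged ATAD5 were exposed to compound or DMSO for 15.5 hr at 37C, 5% CO2. Viability was then read as live-cell protease activity by CellTiter-Fluor fluorescence after 30 min at 37C.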

[5] = qHTS assay for small molecule disruptors of the mitochondrial membrane potential - cell viability (AID 720634; calls by dose curve; note: nearly all actives have a fitted effect of over 20% in size; note: potency is the fitted concentration of half-maximal effect;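 for activity change, negative = cytotoxicity: human HepG2 liver cancer cells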)
In short: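 HepG2 cells seeded overnight at 37 C, then exposed to compound or DMSO for 1 hr at 37 C, 5% CO2. m-MPI dye added, then CellTiter-Glo for 30 min at room temperature; viability read as ATP luminescence.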

[6] = qHTS assay for small molecule disruptors of the mitochondrial membrane potential (AID 720635); note: potency is the fitted concentration of half-maximal effect
In short: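 HepG2 cells (2,000/well) attached overnight at 37C, then took compound for 1 hr at 37C, 5% CO2. Mito-MPS dye was added for 30 min; fluorescence was read at 490/535 nm (monomers) and 540/590 nm (aggregates).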

[7] = qHTS assay to test for compound auto fluorescence at 590 nm (red) in HepG2 cells (AID 720674)
In short: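 Compound auto-fluorescence is scored relative to Rose Bengal sodium, measured at 540/590 nm in live HepG2 cultures after 1 hr compound contact (37 C, 5% CO2).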

[8] = qHTS assay to test for compound auto fluorescence at 535 nm (green) in HepG2 cells (AID 720675)
[9] = qHTS assay to test for compound auto fluorescence at 460 nm (blue) in HEK293 cells (AID 720678)
In short: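 Intrinsic compound fluorescence is recorded in live HEK293 cultures after overnight incubation at 37C, 5% CO2, using excitation 405 nm and emission 460 nm. Values are referenced to triamterene.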

[10] = qHTS assay to test for compound auto fluorescence at 535 nm (green) in HEK293 cells (AID 720680)
[11] = qHTS assay to test for compound auto fluorescence at 460 nm (blue) in HEK293 cell free culture (AID 720681)
In short: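 Test compounds were pinned into cell-free culture medium (DMEM with 10% FBS) and fluorescence was read directly at Ex/Em 405/460 nm. Signals were expressed as fluorescence equivalents of triamterene, with DMSO vehicle as control.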

[12] = qHTS assay to test for compound auto fluorescence at 535 nm (green) in HEK293 cell free culture (AID 720682)
In short: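 Using fluorescein as calibrant, autofluorescence was quantified at 485/535 nm in cell-free DMEM containing 10% FBS after pintool addition of compound or vehicle.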

[13] = qHTS assay to test for compound auto fluorescence at 590 nm (red) in HEK293 cell free culture (AID 720683)
In short: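 Tox21 10K library compounds were pinned into cell-free DMEM with 10% FBS and fluorescence was read at excitation 540 nm. Activity is expressed as Rose Bengal sodium equivalency.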

[14] = qHTS assay to test for compound auto fluorescence at 590 nm (red) in HepG2 cell free culture (AID 720684)
In short: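 Measured in medium alone (MEM containing 10% FBS) following pintool addition of compound; emission at 590 nm with 540 nm excitation, referenced to Rose Bengal sodium.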

[15] = qHTS assay to test for compound auto fluorescence at 460 nm (blue) in HepG2 cell free culture (AID 720685)
In short: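 Compound (23 nL) or DMSO pinned into cell-free MEM with 10% FBS; blue fluorescence read at 405/460 nm excitation/emission, expressed as auto-fluorescence equivalency to triamterene.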

[16] = qHTS assay to test for compound auto fluorescence at 535 nm (green) in HepG2 cell free culture (AID 720686)
[17] = qHTS assay to test for compound auto fluorescence at 460 nm (blue) in HepG2 cells (AID 720687)
In short: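 Cells (2,000/well in MEM with 10% FBS) attached overnight at 37 C, then were exposed to compound or DMSO for 1 hr at 37 C, 5% CO2. Fluorescence read at Ex/Em 405/460 nm, expressed as triamterene-equivalent signal.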

[18] = molecular target: Glucocorticoid receptor (Homo sapiens) (UniProt P04150); assay: qHTS assay to identify small molecule agonists of the glucocorticoid receptor (GR) signaling pathway (AID 720691; active = well fitted activation curve with a large enough effect in the signal ratio in the repeat runs, not every such curve was filed as active; the % refers to the signal ratio); conditions: GR-bla HeLa, beta-lactamase reporter ratio, 18 h; activation: at 62.4 µM (top of the series)
Glucocorticoid receptor (Homo sapiens), sequence (P04150 whole entry, looked up): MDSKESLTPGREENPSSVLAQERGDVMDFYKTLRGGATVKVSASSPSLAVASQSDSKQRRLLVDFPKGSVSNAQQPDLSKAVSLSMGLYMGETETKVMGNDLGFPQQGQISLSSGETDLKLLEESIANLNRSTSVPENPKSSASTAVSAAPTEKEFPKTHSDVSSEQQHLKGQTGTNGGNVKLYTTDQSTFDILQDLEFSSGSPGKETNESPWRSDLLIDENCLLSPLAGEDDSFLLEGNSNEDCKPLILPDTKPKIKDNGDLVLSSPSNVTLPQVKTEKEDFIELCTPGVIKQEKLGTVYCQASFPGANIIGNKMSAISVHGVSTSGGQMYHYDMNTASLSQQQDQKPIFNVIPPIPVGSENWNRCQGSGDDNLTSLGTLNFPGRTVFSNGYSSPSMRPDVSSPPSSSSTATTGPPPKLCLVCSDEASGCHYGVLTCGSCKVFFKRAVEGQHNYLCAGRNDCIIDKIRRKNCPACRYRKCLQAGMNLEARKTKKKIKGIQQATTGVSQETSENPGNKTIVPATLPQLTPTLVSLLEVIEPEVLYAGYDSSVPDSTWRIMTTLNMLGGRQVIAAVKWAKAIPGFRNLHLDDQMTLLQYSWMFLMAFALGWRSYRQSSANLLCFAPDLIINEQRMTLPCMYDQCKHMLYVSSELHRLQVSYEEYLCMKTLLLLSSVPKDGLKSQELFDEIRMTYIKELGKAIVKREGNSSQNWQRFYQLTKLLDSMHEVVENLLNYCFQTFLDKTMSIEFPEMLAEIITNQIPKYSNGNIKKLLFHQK
In short: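 GR-bla HeLa cells (beta-lactamase reporter under glucocorticoid response element) were plated 4 h at 37 C/5% CO2, given compounds in DMSO, and incubated 18 h at 37 C. LiveBLAzer B/G FRET substrate was added for 2 h at room temperature, then fluorescence intensity read.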

[19] = molecular target: Glucocorticoid receptor (Homo sapiens) (UniProt P04150); assay: qHTS assay to identify small molecule antagonists of the glucocorticoid receptor (GR) signaling pathway (AID 720692; active = well fitted inhibition curve with a large enough effect in the signal ratio in the repeat runs, not every such curve was filed as active; the % refers to the signal ratio; note: potency is the fitted concentration of half-maximal effect)
In short: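 GR-bla HeLa cells (beta-lactamase reporter under glucocorticoid response element) were pre-plated 4 h at 37 C, treated with compounds plus 5 nM dexamethasone (final) for 18 h, then read by LiveBLAzer B/G FRET fluorescence after 2 h.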

[20] = qHTS assay to test for compound auto fluorescence at 590 nm (red) in HEK293 cells (AID 720679)
In short: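 Red autofluorescence, HEK293 cells: 2,000 cells/well; attach 4-5 hr 37C; add 23 nL cpd or DMSO; incubate o/n 37C 5% CO2; read Ex540/Em590; Rose Bengal sodium reference.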
% is set by controls: 0 for no effect and ±100 for the full control effect.

Nc1nc(N)nc(Cl)n1
inactive: Potency [1] | Potency [2] | Potency [3] | Potency [4] | Potency [5] | Potency [6] | outcome [7] | Potency [8] | Potency [9] | outcome [10] | Potency [11] | outcome [12] | outcome [13] | outcome [14] | Potency [15] | Potency [16] | Potency [17] | Potency [18] | Potency [19]

CCCCC/C=C\C/C=C\C/C=C\C/C=C\CCCC(=O)NCC(=O)O
inactive: activation [1] -5.49% [at 8.3 µM] | activation [2] -2.3% [at 8.08 µM] | activity change, negative = cytotoxicity [3] -17.5% [at 8.08 µM] | activity, negative = cytotoxicity [4] 5.25% [at 8.08 µM] | activity change, negative = cytotoxicity [5] -7.39% [at 8.08 µM] | fluorescence, relative to Rose Bengal [7] -0.484% [at 3.72 µM] | fluorescence, % of fluorescein control [8] 0.165% [at 3.72 µM] | fluorescence, % of triamterene [9] -0.0359% [at 3.72 µM] | fluorescence, % of fluorescent control [20] 0.123% [at 3.72 µM] | fluorescence, % of fluorescein [10] -0.212% [at 3.72 µM] | fluorescence, % of fluorescent control [11] -0.0427% [at 3.72 µM] | activity change [12] 0.0424% [at 3.72 µM] | fluorescence, % of fluorescent control [13] 0.173% [at 3.72 µM] | fluorescence, % of Rose Bengal [14] 0.0912% [at 3.72 µM] | fluorescence, % of fluorescent control [15] -0.0542% [at 3.72 µM] | fluorescence, % of fluorescein control [16] 0.0024% [at 3.72 µM] | fluorescence, % of fluorescent control [17] -0.108% [at 3.72 µM] | activation [18] 0.54% [at 6.9 µM]

CC(C)NCC(O)c1ccccc1Cl (configuration not stated)
inactive: Potency [1] | Potency [2] | Potency [3] | Potency [4] | Potency [5] | Potency [6] | outcome [7] | Potency [8] | Potency [9] | outcome [10] | Potency [11] | outcome [12] | outcome [13] | outcome [14] | Potency [15] | Potency [16] | Potency [17]

NC(=O)C(Cl)Cl
inactive: Potency [1] | Potency [2] | Potency [3] | Potency [4] | Potency [5] | Potency [6] | outcome [7] | Potency [9] | outcome [20] | outcome [10] | Potency [11] | outcome [12] | outcome [13] | outcome [14] | Potency [15] | Potency [16] | Potency [17] | Potency [18] | Potency [19]

ClC1=C(Cl)[C@]2(Cl)[C@@H]3[C@H]4C[C@H]([C@@H]5O[C@H]45)[C@@H]3[C@@]1(Cl)C2(Cl)Cl
active: Potency [6] 16.8 µM and 19.3 µM
inactive: Potency [1] | Potency [2] | Potency [3] | Potency [4] | Potency [5] | outcome [7] | Potency [8] | Potency [9] | outcome [20] | outcome [10] | Potency [11] | outcome [12] | outcome [14] | Potency [15] | Potency [16] | Potency [17] | Potency [18] | Potency [19]

O=Cc1ccccc1
inactive: Potency [1] | Potency [2] | Potency [3] | Potency [4] | Potency [5] | Potency [6] | outcome [7] | Potency [9] | outcome [20] | outcome [10] | Potency [11] | outcome [12] | outcome [13] | outcome [14] | Potency [15] | Potency [16] | Potency [17]

CCOP(=O)(OCC)Oc1cc(C)nc(C(C)C)n1
inactive: Potency [1] | Potency [2] | Potency [3] | Potency [4] | Potency [5] | Potency [6] | outcome [7] | Potency [8] | Potency [9] | outcome [10] | Potency [11] | outcome [12] | outcome [13] | outcome [14] | Potency [15] | Potency [16] | Potency [17] | Potency [18]

CC(C)=CCN1CC[C@@]2(C)c3cc(O)ccc3C[C@@H]1[C@@H]2C
inactive: Potency [1] | Potency [2] | Potency [3] | Potency [4] | Potency [5] | Potency [6] | outcome [7] | Potency [8] | Potency [9] | outcome [20] | outcome [10] | outcome [12] | outcome [13] | outcome [14] | Potency [15] | Potency [16] | Potency [17]

O=C1C(Cl)=C(Cl)C(=O)C(Cl)=C1Cl
active: Potency [1] 30.5 µM and 6.11 µM | Potency [3] 19.3 µM and 21.7 µM | Potency [5] 30.5 µM and 27.3 µM | Potency [6] 8.6 µM and 8.63 µM | Potency [19] 30.9 µM
inactive: Potency [2] | Potency [4] | outcome [7] | Potency [8] | Potency [9] | outcome [20] | outcome [10] | Potency [11] | outcome [12] | outcome [13] | outcome [14] | Potency [15] | Potency [16] | Potency [17] | Potency [18]

CC(=O)C(Cl)C(=O)N(C)C (configuration not stated)
inactive: Potency [1] | Potency [2] | Potency [3] | Potency [4] | Potency [5] | outcome [7] | Potency [8] | Potency [9] | outcome [20] | outcome [10] | Potency [11] | outcome [12] | outcome [13] | outcome [14] | Potency [15] | Potency [16] | Potency [17]

COC(=O)N(OC)c1ccccc1COc1ccn(-c2ccc(Cl)cc2)n1
active: Potency [1] 1.72 µM | Potency [5] 1.93 µM | Potency [6] 4.86 µM
inactive: Potency [2] | Potency [3] | Potency [4] | outcome [7] | Potency [8] | Potency [9] | outcome [10] | Potency [11] | outcome [12] | outcome [13] | outcome [14] | Potency [15] | Potency [16] | Potency [17]

O=P(Cl)(Cl)Cl
inactive: Potency [1] | Potency [2] | Potency [3] | Potency [4] | Potency [5] | Potency [6] | outcome [7] | Potency [8] | Potency [9] | outcome [20] | outcome [10] | Potency [11] | outcome [12] | outcome [13] | outcome [14] | Potency [15] | Potency [16] | Potency [17] | Potency [18]

CC(Cc1ccc2c(c1)OCO2)NO (configuration not stated)
inactive: Potency [1] | Potency [2] | Potency [3] | Potency [4] | Potency [5] | outcome [7] | Potency [8] | Potency [9] | outcome [20] | outcome [10] | Potency [11] | outcome [12] | outcome [13] | outcome [14] | Potency [15] | Potency [16] | Potency [17] | Potency [18]

CNC(=O)Oc1cc(C)cc(C(C)C)c1
inactive: Potency [1] | Potency [2] | Potency [3] | Potency [4] | Potency [5] | outcome [7] | Potency [8] | Potency [9] | outcome [20] | outcome [10] | Potency [11] | outcome [12] | outcome [13] | outcome [14] | Potency [15] | Potency [16] | Potency [17]
